Pf growth 48h – P. falciparum growth inhibition at 48 hours (one generation); P. falciparum luciferase growth in erythrocytes, 48 h; Potency, µM (series often up to 28.7 µM), for the others: at the top dose activity change, negative = inhibition, hits mostly inhibitors; 310,000 tested, 5.9% active
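Cell-based growth assay: transgenic P. falciparum expressing firefly luciferase, cultured in red cells within RPMI 1640 containing 0.5% w/v Albumax, 24 mM bicarbonate and gentamycin. A drop in luciferase activity indicates inhibition.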
Pf growth 96h – P. falciparum growth inhibition at 96 hours | Potency, µM (series often up to 28.7 µM), without a hit: top-dose activity change, negative = inhibition, usual class: inhibitors | 320,000 tested, 6.9% active | P. falciparum luciferase reporter growth, 96 h | AID 504834
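P. falciparum expressing integrated firefly luciferase, in erythrocytes at 2% hematocrit, 0.05% parasitemia, incubated with compounds 96 h at 37 C, 5% CO2. Growth inhibition read as loss of luminescence; two-generation exposure targets delayed-death apicoplast inhibitors.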
Vaccinia mCherry – inhibitors of vaccinia virus infection (mCherry reporter signal); Vaccinia virus mCherry reporter infection, fluorescence; AID 720579; 310,000 tested, 0.63% active; Potency, µM (doses to about 36.5 µM), inactives show top-dose activity change, negative = inhibition, usual class: inhibitors; calls by dose curve; tested in A549 cells; note: nearly all actives have a fitted effect of over 35% in size
Vaccinia Venus – vaccinia inhibition (Venus reporter); Vaccinia virus Venus reporter expression, fluorescence; Potency, µM (titrated, usually from 36.5 µM), without a hit: at the highest dose activity change, negative = inhibition, hits mostly inhibitors; 330,000 tested, 0.46% active; AID 720580; calls by dose curve; tested in A549 cells; note: nearly all actives have a fitted effect of over 30% in size
AMA1 RON2 block – AMA1-RON2 (P. falciparum) interaction inhibition; AlphaScreen AMA1-biotinylated RON2 peptide binding; 360,000 tested, 0.2% active; Potency, µM (doses to about 58.2 µM), inactives show at the top dose activity change, negative = inhibition, usual class: inhibitors;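 note: 0% = vehicle wells and -100% = peptide control; nearly all actives have a fitted effect of over 45% in size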
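AMA1 (3D7) with his tag at 25 nM final met compounds first, then biotinylated RON2 peptide at 25 nM; detection used donor plus acceptor beads, 10 µg/mL apiece, read by AlphaScreen after 30 min at room temperature.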
The depositor's hits bear a star; i = inactive; ? = inconclusive; . = no result given; [ ] = dose if it differs, or a comment. In the library only some 8.7% were active in any assay of this set; here they are far more common. Unless noted, calls come from the whole dose curve; as a rule, active = well fitted curve in the direction sought with a large enough effect; inconclusive = small, poorly fitted or top-dose-only effect, or another doubt; inactive = no such curve, though single readings can be large; an effect the other way counts as inactive or inconclusive. Unless noted, % is set by controls: 0 for no effect and ±100 for the full control effect; potency is the fitted concentration of half-maximal effect.

SMILES	Pf growth 48h	Pf growth 96h	Vaccinia mCherry	Vaccinia Venus	AMA1 RON2 block
CCOC(=O)C1=C(C)NC(=O)NC1c1c(OCC(=O)N2CCCCC2)ccc2ccccc12 (stereo not drawn)	12µM*	25%[5.75 µM]	.	-18%	-6%
COc1ccc(-n2c(C)cc(/C=C(\C#N)C(=O)NCc3ccco3)c2C)cc1	4.7µM*	?	i	-10%	-12%
Cc1cc(NC(=O)c2cccs2)ncc1NC(=O)C(C)C	232%	2.3µM*	i	-14%	8%
CC1(C)CC(CCN(Cc2ccccc2)C(=O)c2ccco2)(c2ccccc2)CCO1 (stereo not drawn)	?	1.9µM*	.	.	-12%
COc1ccc(CSc2nc(CSC)cc(N3CCOCC3)n2)cc1	12µM*	?	-11%	-12%	-14%
COc1ccc(NC(=O)c2ccc(COc3ccc(C)cc3)o2)cc1	3%	5.2µM*	-5%	-9%	0%
CCOC(=O)C1CCCN(S(=O)(=O)c2ccc3c4c(cccc24)C(=O)N3CC)C1 (stereo not drawn)	10µM*	?	.	.	34%
O=c1c2c([nH]c3ccccc13)CCCCC2	1.7µM*	1.7µM*	-9%	-13%	1%
CC(C)c1nc2oc3c(N(C)CCO)ncnc3c2c2c1CCC2	?	0.83µM*	i	-15%	9%
COc1cccc(CN(C)C(=O)c2ccc(NC(=O)CC3SC(N4CCCC4)=NC3=O)cc2)c1OC (stereo not drawn)	?	6.6µM*	i	-12%	-12%
CCc1ccc(NC(=O)CC2C(=O)N(c3ccc(OC)cc3)C(=O)N2Cc2cccs2)cc1 (stereo not drawn)	.	.	-4%	-7%	.
CCCCNC(=O)CN1CCN(c2ncc(NC(=O)c3ccc(Cl)cc3)cc2C(=O)O)CC1	.	.	-7%	-5%	.
CCC(C)NC(=O)c1c(C)oc2ncn(CC(C)C)c(=O)c12 (stereo not drawn)	.	.	-17%	-6%	.
COc1ccc(CCNCc2c(C(=O)O)c(C)n(Cc3cccc(Cl)c3)c2C)c(OC)c1OC	.	.	-6%	1%	.
O=C(NCCc1cccs1)c1ccc(Cn2c(SCc3ccccc3)nc3cccnc32)cc1	.	.	i	-9%	.
O=C(NCC1Cc2cccc(-c3ncccn3)c2O1)C1CCOC1 (stereo not drawn)	.	.	-10%	-4%	.
N#C/C(=C/c1ccc(N2CCOCC2)o1)c1ccc(Br)cc1	76%	5.2µM*	.	32%	-22%
COc1ccc(N2C(=O)N3[C@H](c4ccc(Cl)cc4)[C@@H]4C(=O)N(C5CCCCC5)C(=O)[C@@H]4[C@]3(Cc3ccc(Cl)cc3)C2=O)cc1	-107%	1.2µM*	-3%	-18%	14%
CCOc1ccc(NS(=O)(=O)c2ccc3ncsc3c2)cc1	-5%	3.7µM*	-26%	-10%	3%
COc1ccc(-n2ncc3c(=O)n(CC(=O)Nc4ccc5c(c4)OCCO5)cnc32)cc1	17%	4.7µM*	-14%	-8%	0%
CCC(C(=O)Nc1cc(Cl)ccc1OC)n1nc(-c2ccccc2)ccc1=O (stereo not drawn)	.	.	-14%	-16%	.
CCn1c(SCC(=O)Nc2ccccc2F)nnc1-c1ccoc1C	7%	?	12%	-6%	0%
CCCCCCCCCCCC(=O)OCC(O)CO (stereo not drawn)	-4%	-2%	.	.	.
COc1cc(C(=O)NCc2cccs2)ccc1OCc1c(C)noc1C	.	.	.	.	-8%
Cc1ccccc1NC(=S)c1nc2ccccc2[nH]1	3.3µM*	-21%	-20%	-12%	17%[11.6 µM]
SMILES	Pf growth 48h	Pf growth 96h	Vaccinia mCherry	Vaccinia Venus	AMA1 RON2 block
Cc1nn(C)c2c1c(C(F)(F)F)cc(=O)n2CC(=O)NCCC(C)C	.	.	-3%	10%	.
Cc1cc(/C=N/NC(N)=S)c(O)c(/C=N/NC(N)=S)c1	0.47µM*	12µM*	-24%	38%	-2%
CN(C)c1ccc(CNC(=O)CN2C(=O)CCn3nc(-c4cn(C)c5ccccc45)cc32)cc1	.	.	-10%	9%	.
COC(=O)c1c(NC(NC(=O)CC(C)C)C(Cl)(Cl)Cl)sc2c1CCC2 (stereo not drawn)	?	12µM*	-8%	-6%	25%
CCN(Cc1ccccc1)C(=O)CN1C(=O)CSc2ccc(S(=O)(=O)N(CC)CC)cc21	.	.	-6%	-1%	.
CN(C)c1ccc(/C=C/c2ccnc3ccc(F)cc23)cc1	.	.	-39%	-42%	.
COc1ccc(C2c3ccc(O)cc3Oc3ncn(CC(C)C)c(=N)c32)cc1 (stereo not drawn)	5.2µM*	-2%	-16%	-11%	-1%
